Measurements reported in the supplement of paper PMC4166925.
± gives the standard deviation of the averaged measurements. The full ranking holds about 33,000 sequences; the median of “E-score (dimensionless, -0.5 to 0.5)” is about -0.046, and the highest 2% start at about 0.36. The sample holds the highest values, similar sequences and a random draw of the others, so the mix is not that of the screen.

Each sequence was assayed on T1, SpTbr T-box DNA-binding domain (GST fusion) (assay: PBM E-score of 8-mer (E-score (dimensionless, -0.5 to 0.5)); Tbr is Tbrain of the sea star Patiria miniata (Pm) or the sea urchin Strongylocentrotus purpuratus (Sp); higher = stronger binding preference). Details: the construct has about 5 more residues each side.
T1 sequence: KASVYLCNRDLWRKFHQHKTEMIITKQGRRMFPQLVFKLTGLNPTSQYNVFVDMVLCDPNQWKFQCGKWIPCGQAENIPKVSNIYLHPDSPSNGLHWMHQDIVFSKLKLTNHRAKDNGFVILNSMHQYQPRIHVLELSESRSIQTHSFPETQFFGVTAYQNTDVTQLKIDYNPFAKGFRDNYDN
Outline: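 Expression of GST-fused Tbr T-box DNA-binding domains, each holding the full T-box plus roughly five flanking residues, was carried out in BL21 E. coli at 20 °C, with purification by glutathione affinity chromatography. Universal Agilent arrays made double-stranded by primer extension were incubated with the protein at 200 nM in PBS (pH 7.5), then scanned and quantified. All ungapped 8-mers were scored from probe intensities, and each received an enrichment E-score from the Universal PBM Analysis Suite, averaged over duplicate arrays.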

Sequence	PBM E-score of 8-mer
CTTGCGAA	0.343 ± 0.019
AATAGCAA	0.151 ± 0.019
GGATCCAC	-0.00958 ± 0.069
CTTCGCCC	-0.0235 ± 0.028
TGACCTCA	0.0321 ± 0.076
AAGTGCGT	0.203 ± 0.018
AAGAGGTG	0.407 ± 0.0088
CCTCATAA	-0.0692 ± 0.021
AGGCGTCG	0.349 ± 0.018
GGAGACAC	0.193 ± 0.045
GTAGCTTA	-0.0295 ± 0.0053
TGCGAACA	0.419 ± 0.015
CTTACCTA	-0.163 ± 0.054
GAGCAGTA	-0.00784 ± 0.039
AGGCTTGG	-0.225 ± 0.031
GACCACCC	-0.0294 ± 0.0021
CCTAACAA	0.161 ± 0.035
AACGCATG	0.0228 ± 0.0081
AGGTGTAA	0.475 ± 0.011
GACCTTGC	-0.153 ± 0.0056
AGGCGTTG	0.355 ± 0.0053
AATGTTAT	0.0346 ± 0.014
AAAGTTCA	-0.0472 ± 0.047
AAACGTGA	0.156 ± 0.0067

Sequence	PBM E-score of 8-mer
GGTTAGCA	0.257 ± 0.034
AGGTGTTG	0.482 ± 0.0055
AGGGACTA	-0.1367 ± 0.00023
AATCACAG	0.06 ± 0.051
ACGACAAC	0.2279 ± 0.0012
GTGTGCGA	0.361 ± 0.0042
CCAAGGCA	-0.112 ± 0.0028
TGACGTAA	-0.098 ± 0.019
GTCGACAC	0.394 ± 0.018
AATAACAC	0.294 ± 0.062
GAACTTCA	-0.0825 ± 0.021
CACCTCCA	0.3876 ± 0.00048
AACCACTG	-0.317 ± 0.011
GGTGTCAC	0.475 ± 0.0052
CGTGAGAA	0.347 ± 0.016
AAGTGTCG	0.425
AACCTCCC	-0.0867 ± 0.0052
AGGAGGTG	0.391 ± 0.03
GCTTAGGA	-0.107 ± 0.059
GTGACACA	0.403 ± 0.0044
GCACCCGC	0.305 ± 0.035
CCACTTTC	0.0779 ± 0.016
CGTGCTAC	0.128 ± 0.0037
AAAGTGCG	0.337 ± 0.006

Sequence	PBM E-score of 8-mer
TGCATCAA	-0.0456 ± 0.044
CACCATAC	-0.065 ± 0.011
GCTCATAC	-0.0299 ± 0.01
AGTGAGAA	0.422 ± 0.014
ATGTTAAC	0.182 ± 0.097
ATTCACCG	0.0187 ± 0.041
CTGTGAAA	0.396 ± 0.017
AACTTCAC	0.147 ± 0.036
GAGCCCCA	-0.124 ± 0.065
GATACCCC	-0.273 ± 0.041
GCACGCCA	0.0542 ± 0.013
CCGGTGTC	0.18 ± 0.047
AGCGCGAG	0.306 ± 0.017
ATTCCCAA	-0.227 ± 0.012
ACGTGTAG	0.133 ± 0.068
CAGTGCAG	-0.179 ± 0.024
CCGCAAGG	-0.0599 ± 0.044
CCAGTTGA	0.0132 ± 0.086
CCTTGCGA	0.183 ± 0.056
AGGCGAGC	-0.233 ± 0.11
TCACCTAA	0.301 ± 0.018
AACCTCAG	-0.244 ± 0.045
ATGGGAGC	-0.168 ± 0.01
ATTGTGAG	0.25 ± 0.035

Sequence	PBM E-score of 8-mer
AAGTGACG	0.4 ± 0.0071
CAGGGGTC	-0.231 ± 0.086
AGACACAT	0.229 ± 0.0028
AGGTGCAA	0.414 ± 0.005
GTGCCAAA	0.403 ± 0.0099
ACCTGTAA	0.154 ± 0.021
CTCAACAC	0.269 ± 0.022
CAGGTGTA	0.358 ± 0.0037
GGTGAAAC	-0.0179 ± 0.017
AACCTCGG	-0.108 ± 0.049
CTTGTCAA	0.355 ± 0.0065
ACGAAAGT	0.00641 ± 0.0039
CGTCAACA	0.356 ± 0.0058
ACACATTC	0.38 ± 0.022
CACAGGTA	0.141 ± 0.0043
GATCGCAA	0.2797 ± 0.00053
AGTAGCGC	0.224 ± 0.014
AATATCAT	-0.161 ± 0.0081
GCCTTCGC	0.296 ± 0.0037
TACCTCCA	-0.0368 ± 0.093
ATTGACAC	0.418 ± 0.0052
AACACTAG	0.222 ± 0.049
